From PubChem BioAssay AID624483 (NMMLSC, 2012) come the findings set out here.

The structures appear in SMILES notation. Screen size: about 360,000 compounds; about 11,000 (3.1%) were called active. Another 2% or so got no clear call; they are omitted. The list comes from a sample in which actives are over-represented; it also holds similar structures and randomly drawn compounds. Values without a mark were called inactive. Cut-off read from the data, not from the text of the source: active = fluorescence intensity above about 16000; inconclusive = no clear call, values can overlap the other calls; inactive = below that.

A short description of the experiment: counter-screen for toxin protease inhibitors: compound fluorescence, primary screen, artefact control for toxin protease inhibitor project, biochemical, multiplex microsphere, HTS (AID 624483). As to conditions: compound autofluorescence counterscreen, microsphere flow cytometry; active compounds read high. For orientation: Counterscreens check selectivity or assay interference.
With `CCOP(=O)(OCC)C(Cc1ccccc1)N=C(c1ccccc1)c1ccccc1` (centres undefined), the fluorescence intensity was 5750.

`Cc1cc(C)cc(NS(=O)(=O)Cc2ccccc2)c1`: the fluorescence intensity is 3320. For `O=C(Nc1c(Br)cc2c(c1Br)Cc1ccccc1-2)C(F)(F)F` the value was 3730; for `Cc1ccccc1S(=O)(=O)NC(=O)C1(C)CCN1C(=O)C1(c2ccc(Cl)cc2)CC1` (centres undefined), 4140; for `COc1ccc(S(=O)(=O)N2CCCCC2c2cc(C(=O)NCc3ccc(F)cc3)no2)cc1` (centres undefined), 2840. On to `O=C1c2ccccc2C(O)N1Cc1ccccc1` (centres undefined), for which the fluorescence intensity is 11200.

On to `COc1ccc(OC)c(C(O)c2ncc(-c3cccc(C(F)(F)F)c3)[nH]2)c1` (centres undefined), for which the fluorescence intensity was 3890. In the case of `N#Cc1ccc(C(=O)Nc2nc(-c3cccs3)c(C(=O)C(F)(F)F)s2)cc1`, the fluorescence intensity is 4970. For `COc1ccc2oc(=O)c(C(=O)O)cc2c1` the value was 20900 (active); for `CCOC(=O)C1=C(CN2CCCCCC2)NC(=O)NC1c1cccc([N+](=O)[O-])c1` (centres undefined), 4620; for `NC(c1csc(NC(=O)Nc2ccccc2Oc2ccccc2)n1)c1ccccc1Cl` (centres undefined), 3590.

Consider `CCN(CC)S(=O)(=O)c1cc(C(=O)Nc2ccccn2)ccc1C`, for which the fluorescence intensity was 24700 (active). For `C[C@H]1CN([C@@H](C)CO)C(=O)CCCn2cc(nn2)CO[C@@H]1CN(C)C(=O)Nc1ccccc1` the value was 2950. In the case of `CCOC(=O)c1cccc(NC(=O)CCOc2ccccc2)c1` it was 3720; in that of `COC(=O)[C@@]1(Cc2ccc(OC)cc2)[C@H]2c3cc(C(=O)N4CCCC4)n(Cc4ccc(OC(F)(F)F)cc4)c3C[C@H]2CN1C(=O)c1ccccc1`, 5540; in that of `CCOc1cc(C2C(C(=O)OC)=CN(C3CCCC3)C=C2C(=O)OC)cc(Br)c1O`, 8950. In the case of `Cc1cc(C)n2nc(C(=O)N3CCN(Cc4ccc5c(c4)OCO5)CC3)nc2n1` it was 4210. Regarding `O=C(Nc1ccc(N2CCN(C(=O)c3ccccc3)CC2)c(Cl)c1)c1ncn[nH]1`, the fluorescence intensity was 4940. In the case of `CCn1ncc(C2=NOC(C(=O)N3CCN(c4ccccc4)CC3)C2)c1C` (centres undefined) it was 9650; in that of `CCOC(=O)C1CCN(C(c2cc3cc(C)cc(C)c3[nH]c2=O)c2nnnn2C2CCCCC2)CC1` (centres undefined), 11300; in that of `O=C(Oc1ccccc1)c1ccc2nccnc2c1`, 16700 (active).

Take `COC(=O)c1ccc(NC(=O)c2cc3c(CO)cnc(C)c3oc2=Nc2cccc(C(N)=O)c2)cc1`: the fluorescence intensity is 2910. For `Cc1cc(C)cc(NC(=O)COC(=O)c2cc(C)oc2C)c1` the value was 4090; for `CC(C(=O)O)n1cnc2sc3c(c2c1=O)CCCC3` (centres undefined), 4940. Turning to `N#Cc1ccccc1S(=O)(=O)N1CCN(Cc2c(O)ccc3ccccc23)CC1`, the fluorescence intensity was 2850.

With `Cc1ccc(CNC(=O)Nc2nnc([C@H]3C[C@H](O)[C@@H](CO)O3)s2)cc1`, the fluorescence intensity was 2810. In the case of `COc1ccccc1NC(=O)CSc1nc2sc3c(c2c(=O)n1-c1ccccc1)CCN(C)C3` it was 7290; in that of `S=C(NCCCc1cnc[nH]1)NCCCN(Cc1ccc(Cl)c(Cl)c1)c1ccc(Br)cn1`, 3910.

For `Cc1ccc(COc2ccc(/C=N/NC(=O)CN3CCCCC3)cc2)cc1`, the fluorescence intensity is 3530. For `CCOC(=O)Cn1c(CN(Cc2ccccc2)Cc2ccccc2)nc2c1c(=O)[nH]c(=O)n2C` the value was 11200; for `O=C(NC1CCCCC1)C1CC(=O)N(CCc2ccccc2)C1` (centres undefined), 21500 (active); for `O=CNc1cc(-c2ccc(C(=O)N3CCOCC3)cc2)cn2c(-c3ccc(F)cc3)cnc12`, 4100. In the case of `CCOC(=O)C1=C(CN2CCc3ccccc32)NC(=O)NC1c1ccc(Cl)cc1` (centres undefined) it was 23500 (active); in that of `COc1ccc(CCNC2=CC(=O)CC(C)(C)C2)cc1`, 3550. `COc1ccc(C2=Nc3ccccc3NC(=O)C2N(C(=O)c2cc3ccccc3[nH]2)c2ccccc2)cc1` (centres undefined): the fluorescence intensity was 6050. In the case of `CCOC(=O)C1CCN(c2ncnc3c2oc2ccc(Br)cc23)CC1` it was 22700 (active); in that of `COc1ccc(OC)c(C(=O)c2ccc(C(=O)N3CCN(Cc4csc(C)n4)CC3)cc2)c1`, 4240; in that of `CC(C)CCNC(=O)C(C)N(C(=O)Cn1nnc(-c2ccc(F)cc2)n1)C1CCCC1` (centres undefined), 23500 (active). In the case of `Cc1cc(OCC(=O)N2CCN(c3ncccn3)CC2)ccc1Cl` it was 4880. In the case of `NC(c1csc(NC(=O)Nc2cccc(C(F)(F)F)c2)n1)C1CCCCC1` (centres undefined) it was 2870. In the case of `CCOC(=O)c1cnc(-n2nc(C)cc2C)nc1-n1nc(C)cc1C`, the fluorescence intensity is 16800 (active). For `Cn1cnc(S(=O)(=O)Nc2ccc3c(c2)OCCO3)c1` the value was 3290; for `COCCn1c(=S)[nH]c2cc(C(=O)NCCc3ccc(OC)c(OC)c3)ccc2c1=O`, 22200 (active); for `CC1(Cc2cccc(C#N)c2)C(=O)Nc2ccc(-c3cccc(C(F)(F)F)c3)cc21` (centres undefined), 2910. For `Cc1cccc(N=C2NC(=O)CS2)c1C` the value was 7480. In the case of `O=C(NCc1ccco1)c1cccc(-c2ccc3nncn3c2)c1` it was 3920; in that of `O=C1NC[C@H](Cc2ccc(O)cc2)N(C[C@H]2CCCN2C[C@H](Cc2ccccc2)N2C[C@H](Cc3ccccc3)N(CCc3ccccc3)C(=O)C2=O)C1=O`, 5960. Take `N#CC1=C(N)Oc2cc(N)ccc2C1c1ccccc1` (centres undefined): the fluorescence intensity was 4230. For `COc1cccc(CSc2nc3nc(C)cc(C)n3n2)c1` the value was 3360. In the case of `COC(=O)c1nc(NC(=O)c2ccc(F)cc2)n[nH]1`, the fluorescence intensity was 3910. For `Brc1ccc(-c2nnc(-c3ccccc3)o2)o1` the value was 24200 (active); for `O=C(Nc1ccc2c(c1)CCC2)c1ccc(Br)s1`, 4300. With `COc1ccc(CNC(=O)CN2C(=O)NC3(CCCc4sccc43)C2=O)cc1` (centres undefined), the fluorescence intensity was 5880. In the case of `Cc1ccc(C(=O)NC2CCN(C(=O)N3CCOCC3)CC2)cc1` it was 9950; in that of `CN[C@H]1C[C@H]2c3cc(Oc4ccccc4C)ccc3CCN2C(=O)[C@H]1[C@H](C)O`, 5280. For `CC(=O)Nc1ccc(S(=O)(=O)N2CCN(CCCOc3cc(C)ccc3C)CC2)cc1` the value was 11400; for `CC(NCCc1ccc(S(N)(=O)=O)cc1)C(=O)NCc1ccccc1` (centres undefined), 3370; for `O=S(=O)(NC1CCCCC1)c1ccc(F)c2ccccc12`, 17400 (active). In the case of `O=C(NC1CCCCCC1)c1cccnc1Sc1ccc(Cl)cc1` it was 2130; in that of `COc1ccccc1C(=O)c1ccccc1C(=O)c1ccccc1`, 4030; in that of `CCCCn1c(O)c(C(CC)=NCc2ccco2)c(=O)[nH]c1=O`, 22200 (active). With `Cc1ccc(SCc2cc(=O)[nH]c(N3CCCCC3)n2)cc1`, the fluorescence intensity was 4420. For `Cc1cccc(N)c1SC1CCCCC1O` (centres undefined) the value was 2470; for `Cc1ccc(-c2cnc(C(O)c3cc(Cl)cc(Cl)c3)[nH]2)cc1` (centres undefined), 2960; for `Cc1nc(SC(C)C)[nH]c(=O)c1Cc1ccccc1`, 23800 (active). For the molecule `CC(C)(C)N1C(=O)c2c(C(=O)OCc3ccccc3)[nH]c(-c3ccccc3)c2C1=O`, the fluorescence intensity is 5800. For `Cc1cc(C(=O)OCC(=O)Nc2ccc(F)c(F)c2)c(C)o1` the value was 21600 (active); for `CCOC1=C2[C@@H](CN(S(=O)(=O)c3ccc(C)cc3)[C@H]2c2ccccc2F)[C@H]2C(=O)N(Cc3ccccc3)C(=O)[C@H]2C1`, 4840. In the case of `CCOC(=O)c1cnc2nc(SCc3ccccc3Cl)[nH]n2c1=O` it was 4010. For `O=C(NCCCN1CCOCC1)c1ccc([N+](=O)[O-])cc1[N+](=O)[O-]` the value was 4500. Regarding `O=c1c2ccccc2[nH]c(=S)n1-c1cccc(Cl)c1`, the fluorescence intensity was 4010. In the case of `S=c1[nH]nc2c3c4c(sc3ncn12)CCCC4` it was 2950. In the case of `COc1cc(NC(=O)c2ccccc2)c(OC)cc1NC(=O)Cc1ccccc1` it was 4090; in that of `CC(=O)NS(=O)(=O)c1ccc(NC(=S)NC(=O)C(C)(C)C)cc1`, 24700 (active); in that of `CCOc1ccc2c(c1)cc(CN(C(=O)CC)C1CCCCC1)c1nnnn12`, 3990. In the case of `CC1(C(=O)NS(=O)(=O)c2ccccc2)CCN1C(=O)c1ccccc1` (centres undefined) it was 3830.

As for `COCCCNc1ccn2nc(-c3ccc(CC(C)C)cc3)cc2n1`, the fluorescence intensity was 3740. In the case of `Nc1nonc1-c1nc2ccccc2n1CCC(=O)O` it was 23600 (active); in that of `CC(=NCC1CCCO1)c1c(O)[nH]c(=O)[nH]c1=O` (centres undefined), 2530; in that of `COC(=O)c1sc(=S)n(-c2ccccc2)c1N`, 20900 (active). In the case of `CCOC(=O)C1(C)CCCN(C(=O)c2ccc(F)c(Cl)c2)C1` (centres undefined) it was 3580; in that of `CCN(CC)C(=O)c1ccc(NC(=O)c2sccc2-c2ccccc2)cc1`, 4580. For `CCOC(=O)C1CCCN(C(=O)c2cccc3ccccc23)CC1` (centres undefined) the value was 3960.

In the case of `Cc1ccc(S(=O)(=O)NCC(C)NS(C)(=O)=O)cc1` (centres undefined), the fluorescence intensity was 17300 (active). Turning to `Cc1ccc(-c2csc(N(Cc3ccco3)C(=O)c3cccs3)n2)cc1`, the fluorescence intensity was 2850. In the case of `O=C(Nc1cccc(NC(=O)c2ccco2)c1)c1cnccn1` it was 23700 (active).

For `Cc1ccc(CC2(C)C(=O)Nc3ccc(OC(F)(F)F)cc32)cc1` (centres undefined), the fluorescence intensity was 3690. For `COC(=O)c1ccc(C(=O)OC)c(NC(=S)N2CCN(c3cc(Cl)ccc3C)CC2)c1` the value was 2510; for `O=C(CN1CCN(Cc2ccccc2)CC1)NC(c1ccccc1)c1ccccc1`, 4580; for `COc1ccc(NC(=S)N2CCc3cc(OC)c(OC)cc3C2)cc1`, 5760.

Regarding `COc1ccc(OC)c(CNC(=O)C2CCCN(c3nc4ccccc4o3)C2)c1` (centres undefined), the fluorescence intensity is 15800. For `Cn1c(=O)c2c(nc(NCCNC(=O)c3ccco3)n2Cc2ccccc2F)n(C)c1=O`, the fluorescence intensity was 5330. In the case of `COC(=O)C1=C(C)N(C)C(=S)NC1c1cc(OC)ccc1OC` (centres undefined) it was 4360.

With `CCCCOC(=O)c1ccc(N2C(=O)CC(N3CCN(C/C=C/c4ccccc4)CC3)C2=O)cc1` (centres undefined), the fluorescence intensity was 22500 (active).
